Test results as given in PubChem BioAssay AID2069 (Sanford-Burnham Center for Chemical Genomics, 2009).
About 210 (18%) of roughly 1,200 compounds were called active. No stated cut-off is given here; in the data, active means inhibition above about 30%; inactive means the rest. This excerpt belongs to a sample that is enriched for actives.

Assay: fluorescence readout artefact check – biochemical, HTRF, uHTS, artefact control for SUMOylation inhibitor project, confirmation (AID 2069)
Settings: HTRF interference counterscreen, at 35 µM, hits give high values

Q: With `CC(C)CNC(=O)c1c(N)n(Cc2ccc3c(c2)OCO3)c2nc3ccccc3nc12` as the compound, how does the inhibition read?
A: The inhibition was 15.9% (inactive).

Q: With `Nc1c(C(=O)NCCCc2ccccc2)c2nc3ccccc3nc2n1Cc1cccs1` as the compound, how does the inhibition read?
A: Its inhibition is 8% (inactive).

Q: With `CN1CCc2nc3sc(C#N)c(N)c3c(-c3cccs3)c2C1` as the compound, how does the inhibition read?
A: The inhibition was 14.3% (inactive).

Q: For `CCCCCn1c(N)c(C(=O)NCc2cccs2)c2nc3ccccc3nc21`, which inhibition is on record?
A: Its inhibition is 12.7% (inactive).

Q: For `CCCNC(=O)c1c(N)n(CC2CCCO2)c2nc3ccccc3nc12` (stereo unspecified), which inhibition is on record?
A: The inhibition was 42% (active).

Q: For `CN1CCN(c2ccc3nccnc3c2)CC1`, which inhibition is on record?
A: Its inhibition is 40.9% (active).

Q: With `COCCCn1c(N)c(C(=O)NCc2ccco2)c2nc3ccccc3nc21` as the compound, how does the inhibition read?
A: The inhibition was 34.1% (active).

Q: For `COCCCn1c(N)c(C(=O)NCCC(C)C)c2nc3ccccc3nc21`, which inhibition is on record?
A: Its inhibition is 24.1% (inactive).

Q: For `COCCNC(=O)c1c(NC(=O)c2ccco2)n(Cc2ccccc2)c2nc3ccccc3nc12`, which inhibition is on record?
A: The inhibition was 17.8% (inactive).

Q: With `CCCCNC(=O)c1c(N)n(CCCOC)c2nc3ccccc3nc12` as the compound, how does the inhibition read?
A: Its inhibition is 30.9% (active).

Q: Which inhibition does the source give for `COCCCn1c(N)c(C(=O)Nc2ccccc2)c2nc3ccccc3nc21` here?
A: Its inhibition is 7.4% (inactive).

Q: With `COc1ccc(Cc2nccc3cc(OC)c(OC)cc23)cc1OC` as the compound, how does the inhibition read?
A: Its inhibition is -2.9% (inactive).

Q: With `COc1ccc(Cn2c(N)c(C(=O)NCc3ccco3)c3nc4ccccc4nc32)cc1` as the compound, how does the inhibition read?
A: The inhibition was 11.2% (inactive).

Q: Which inhibition does the source give for `O=C1NC(=O)N(Cc2ccco2)C(=O)/C1=C\c1cccn1CCOc1ccc(Cl)cc1` here?
A: The inhibition was -5.15% (inactive).

Q: Which inhibition does the source give for `O=C(c1cccn2c(=O)c3ccc(Cl)cc3nc12)N1CCC2(CC1)OCCO2` here?
A: The inhibition was 48.9% (active).

Q: Which inhibition does the source give for `COc1ccc(OC)c(N2C(=O)NC(=O)/C(=C/c3ccc([N+](=O)[O-])s3)C2=O)c1` here?
A: Its inhibition is -8.75% (inactive).

Q: For `CCCNC(=O)c1c(N)n(Cc2ccc3c(c2)OCO3)c2nc3ccccc3nc12`, which inhibition is on record?
A: The inhibition was 9.15% (inactive).

Q: For `CC(=O)c1ccc2c(c1)C1C(Cl)C(Sc3ccccc3[N+](=O)[O-])CC1C(C(=O)O)N2` (stereo unspecified), which inhibition is on record?
A: Its inhibition is 5.25% (inactive).

Q: For `CCC(C)NC(=O)c1c(N)n(CCCOC)c2nc3ccccc3nc12` (stereo unspecified), which inhibition is on record?
A: The inhibition was 36.5% (active).

Q: For `CC(C)CCNC(=O)c1c(N)n(CC2CCCO2)c2nc3ccccc3nc12` (stereo unspecified), which inhibition is on record?
A: The inhibition was 30.4% (active).

Q: Which inhibition does the source give for `O=C1NC(=O)N(Cc2ccco2)C(=O)/C1=C/c1ccc(-c2cccc([N+](=O)[O-])c2)o1` here?
A: Its inhibition is 14.7% (inactive).

Q: Which inhibition does the source give for `CCCCn1c(N)c(C(=O)NCc2cccs2)c2nc3ccccc3nc21` here?
A: The inhibition was 9.9% (inactive).

Q: For `CCCCn1c(NS(=O)(=O)c2ccccc2)c(C(=O)OCC)c2nc3ccccc3nc21`, which inhibition is on record?
A: The inhibition was 70.9% (active).

Q: For `CCOCCCn1c(N)c(C(=O)Nc2sc3c(c2C(=O)OC)CCCC3)c2nc3ccccc3nc21`, which inhibition is on record?
A: Its inhibition is -2.4% (inactive).

Q: With `Cc1cc(/C=C2\C(=O)NC(=O)N(Cc3ccccc3)C2=O)c(C)n1-c1ccc(Cl)c(C(=O)O)c1` as the compound, how does the inhibition read?
A: Its inhibition is 34.7% (active).

Q: With `COc1cc(Cn2c(N)c(C(=O)NCc3ccco3)c3nc4ccccc4nc32)cc(OC)c1OC` as the compound, how does the inhibition read?
A: Its inhibition is 11.6% (inactive).

Q: Which inhibition does the source give for `O=C(O)CC1OCC=C2CN3CCC45C6=CC(=O)C(=O)C([N+](=O)[O-])=C6NC4C1C2CC35` (stereo unspecified) here?
A: The inhibition was 60.8% (active).

Q: Which inhibition does the source give for `CCCCn1c(NS(=O)(=O)c2ccc(C)cc2)c(C(=O)OCC)c2nc3ccccc3nc21` here?
A: Its inhibition is 58% (active).

Q: For `O=c1[nH]c(O)c(/C=C2/C=CC(c3cc(Cl)ccc3Cl)=N2)c(=O)[nH]1`, which inhibition is on record?
A: Its inhibition is 18.3% (inactive).

Q: Which inhibition does the source give for `Cn1c(O)c(/C=C2\N=c3ccccc3=C2CCNC(=S)NC2CC2)c(=O)n(C)c1=O` here?
A: The inhibition was 13.3% (inactive).

Q: With `COc1cc(C(c2c(C)[nH]n(-c3ccccc3)c2=O)c2c(C)[nH]n(-c3ccccc3)c2=O)cc(OC)c1OC` as the compound, how does the inhibition read?
A: The inhibition was 3.8% (inactive).

Q: For `N#C/C(=C(/O)c1ccc(S(=O)(=O)N(CCCl)CCCl)cc1)c1nc2ccccc2[nH]1`, which inhibition is on record?
A: Its inhibition is 28.4% (inactive).

Q: With `COCCNC(=O)c1c(N)n(CCC(C)C)c2nc3ccccc3nc12` as the compound, how does the inhibition read?
A: Its inhibition is 34.7% (active).

Q: For `O=C(O)c1cccc2c1NC(c1cccc([N+](=O)[O-])c1)C1CC(Sc3ccccc3[N+](=O)[O-])C(Cl)C21` (stereo unspecified), which inhibition is on record?
A: Its inhibition is 26.1% (inactive).

Q: For `CC(=O)c1ccc2c(c1)C1C(Cl)C(Sc3ccccc3[N+](=O)[O-])CC1C(c1ccccc1[N+](=O)[O-])N2` (stereo unspecified), which inhibition is on record?
A: The inhibition was -3.55% (inactive).

Q: For `Cc1[nH]n(-c2ccccc2)c(=O)c1C(c1ccc([N+](=O)[O-])cc1)c1c(C)[nH]n(-c2ccccc2)c1=O`, which inhibition is on record?
A: Its inhibition is -5.95% (inactive).

Q: With `COCCCn1c(N)c(C(=O)OCCOC)c2nc3ccccc3nc21` as the compound, how does the inhibition read?
A: The inhibition was 29.9% (inactive).

Q: Which inhibition does the source give for `Cc1ccsc1C(=O)C1CCCN(Cc2ccc(-n3cccn3)cc2)C1` (stereo unspecified) here?
A: Its inhibition is 30.6% (active).

Q: With `O=C(O)c1ccc2c(c1)C1C(Cl)C(Sc3ccccc3[N+](=O)[O-])CC1C(c1cccc([N+](=O)[O-])c1)N2` (stereo unspecified) as the compound, how does the inhibition read?
A: Its inhibition is -6.5% (inactive).

Q: For `CCC(C)NC(=O)c1c(N)n(Cc2ccc3c(c2)OCO3)c2nc3ccccc3nc12` (stereo unspecified), which inhibition is on record?
A: Its inhibition is 24.4% (inactive).

Q: With `CCOC(=O)c1c(NC(=O)c2c(N)n(CCCOC)c3nc4ccccc4nc23)sc2c1CCCC2` as the compound, how does the inhibition read?
A: The inhibition was -0.35% (inactive).

Q: Which inhibition does the source give for `O=C(O)CCn1cc(C=C2C(=O)NC(=O)NC2=O)c(-c2ccc(Br)cc2)n1` here?
A: Its inhibition is -3.4% (inactive).

Q: With `Cc1c(CC(=O)N2C[C@H]3C[C@@H](C2)c2cccc(=O)n2C3)c(=O)oc2c(C)c(O)ccc12` as the compound, how does the inhibition read?
A: Its inhibition is 50.5% (active).

Q: With `CCN(CC)c1ccc([N+](=O)[O-])c2cccnc12` as the compound, how does the inhibition read?
A: The inhibition was -11.9% (inactive).

Q: For `CCC(C)NC(=O)c1c(N)n(CC2CCCO2)c2nc3ccccc3nc12` (stereo unspecified), which inhibition is on record?
A: Its inhibition is 32.5% (active).

Q: Which inhibition does the source give for `Cc1ccccc1-n1c(O)c(/C=N/NC(=O)c2ccccc2O)c(=O)[nH]c1=S` here?
A: The inhibition was 3.4% (inactive).

Q: With `CC(C)CCn1c(N)c(C(=O)NCc2cccs2)c2nc3ccccc3nc21` as the compound, how does the inhibition read?
A: The inhibition was 15.4% (inactive).

Q: Which inhibition does the source give for `CC(C)CCNC(=O)c1c(N)n(Cc2ccc3c(c2)OCO3)c2nc3ccccc3nc12` here?
A: Its inhibition is 19.7% (inactive).

Q: With `CC(C)OCCCNC(=O)c1c(N)n(CC2CCCO2)c2nc3ccccc3nc12` (stereo unspecified) as the compound, how does the inhibition read?
A: Its inhibition is 51.1% (active).

Q: For `Nc1c(C(=O)NC2CCCC2)c2nc3ccccc3nc2n1CC1CCCO1` (stereo unspecified), which inhibition is on record?
A: Its inhibition is 27.9% (inactive).

Q: With `CCCCn1c(N)c(C(=O)OCCOC)c2nc3ccccc3nc21` as the compound, how does the inhibition read?
A: Its inhibition is 28.8% (inactive).

Q: For `CCCCn1c(N)c(C(=O)OCC2CCCO2)c2nc3ccccc3nc21` (stereo unspecified), which inhibition is on record?
A: Its inhibition is 28.1% (inactive).

Q: For `CN1CCN(c2ccc(S(C)(=O)=O)cc2[N+](=O)[O-])CC1`, which inhibition is on record?
A: Its inhibition is -0.45% (inactive).

Q: For `CN1CCC2(CC1)C(C#N)=C(N)NC(S)=C2C#N`, which inhibition is on record?
A: Its inhibition is 76.5% (active).

Q: Which inhibition does the source give for `O=C1NC(=S)NC(=O)C1=Cc1cccn1-c1ccc(O)cc1` here?
A: The inhibition was 21.8% (inactive).

Q: With `CN1C[C@H](CO)C=C2c3cccc4[nH]cc(c34)C[C@H]21` as the compound, how does the inhibition read?
A: The inhibition was 36.9% (active).

Q: Which inhibition does the source give for `CCCCn1c(NC(=O)c2ccco2)c(C(=O)OCC)c2nc3ccccc3nc21` here?
A: Its inhibition is 22.1% (inactive).

Q: Which inhibition does the source give for `CC(C)[C@H]1C(=O)N2CCC[C@H]2[C@]2(O)O[C@](NC(=O)[C@@H]3C=C4c5cccc6[nH]cc(c56)C[C@H]4N(C)C3)(C(C)C)C(=O)N12` here?
A: The inhibition was 12.3% (inactive).

Q: For `O=c1[nH]c(O)c(/C=C2\C=Nc3ccc(OCc4ccccc4)cc32)c(=O)[nH]1`, which inhibition is on record?
A: Its inhibition is 8.25% (inactive).

Q: For `c1ccc2c(NC3=NCCS3)cccc2c1`, which inhibition is on record?
A: Its inhibition is -3.5% (inactive).

Q: For `O=C(N/N=C/c1c(O)n(Cc2ccco2)c(=O)[nH]c1=O)c1ccccc1O`, which inhibition is on record?
A: Its inhibition is 22.9% (inactive).
